From PubChem BioAssay come the findings set out here.

The subject of test [1] is Plasmodium falciparum Sir2 (PF13_0152, Sir2A). As to the kind of experiment: pfSir2 binders on small-molecule microarrays, primary screen, biochemical, small-molecule microarray, 635 nm fluorescence (AID 1098).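 Note: score merges spot fluorescence intensity with its signal-to-noise ratio.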 As to conditions: small-molecule microarray binding, fluorescence 635 nm; higher = more signal.
Test [2] in a line: small-molecule microarray binders of probe aDKK1, primary screen, biochemical, biotinylated probe, 635/667 nm fluorescence (AID 1099).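 Note: score merges 667nm spot fluorescence with signal to noise across triplicate slides; reference of the scale not given here.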 As to conditions: higher = more signal.
Test [3] can be described thus: small-molecule microarray binders of probe aCHRDL2, primary screen, biochemical, biotinylated probe, 635/667 nm fluorescence (AID 1100). As to conditions: higher = more signal.
A short description of test [4]: splicing luciferase reporter signal modulators, primary screen, spliceosome inhibition project, cell-based, HEK293, splice +/- reporter (AID 1101).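 Note: HEK293 cells carrying a splicing-competent luciferase reporter gene; test concentration not given here.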 As to conditions: luminescence, 24 h, higher = more signal, called active from +8 up or from −8 down. For orientation: A reporter such as luciferase makes a cellular process visible.
The target of test [5] is Fibroblast growth factor 10 (Homo sapiens) (UniProt O15520). As to the kind of experiment: FGF10 binders on small-molecule microarrays, primary screen, biochemical, small-molecule microarray, 635 nm fluorescence (AID 1102). As to conditions: FGF10 binding, fluorescence 635 nm, higher = more signal.
The test system of test [6] is glycogen synthase kinase-3 (GSK3A per assay name; protocol says GSK3B). Description: GSK3 binders on small-molecule microarrays, primary screen, biochemical, small-molecule microarray, 635 nm fluorescence, GSK3A (AID 1103). Note: the record names both GSK3A and GSK3B. As to conditions: small-molecule microarray binding, fluorescence 635 nm; higher = more signal.
The target of test [7] is Epidermal growth factor receptor (Homo sapiens) (UniProt P00533). As to the kind of experiment: EGFR binders on small-molecule microarrays, primary screen, biochemical, small-molecule microarray, 635 nm fluorescence (AID 1104).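 Note: score merges 667 nm emission intensity with spot signal to noise over triplicate slides.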 The note with it: EGFR binding, higher = more signal.
Test [8] addresses Follistatin-related protein 3 (Homo sapiens) (UniProt O95633). As to the kind of experiment: FSTL3 binders on small-molecule microarrays, primary screen, biochemical, small-molecule microarray, 635 nm fluorescence (AID 1105).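 Note: score merges emission near 667 nm and signal to noise per printed spot across three slides.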 The note with it: FSTL3 binding, higher = more signal.
The target of test [9] is Dickkopf-related protein 1 (Homo sapiens) (UniProt O94907). Description: DKK1 binders on small-molecule microarrays, primary screen, biochemical, small-molecule microarray, 635 nm fluorescence scan (AID 1106).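 Note: score merges emission near 667 nm with signal to noise over three replicate slides.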 The note with it: DKK1 binding, higher = more signal.
Test [10] relates to Inhibin beta A chain (activin A). Description: INHBA (activin A) binders on microarrays, primary screen, biochemical, small-molecule microarray, 635 nm fluorescence scan (AID 1107).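 Note: mouse activin A protein probed at 4.33 µg/mL on printed slides; score merges bound-protein fluorescence near 667 nm with spot signal-to-noise.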 The note with it: small-molecule microarray binding, higher = more signal.

Activity calls are given as the source filed them.

Sequence of Follistatin-related protein 3 (Homo sapiens) (O95633 whole entry, looked up): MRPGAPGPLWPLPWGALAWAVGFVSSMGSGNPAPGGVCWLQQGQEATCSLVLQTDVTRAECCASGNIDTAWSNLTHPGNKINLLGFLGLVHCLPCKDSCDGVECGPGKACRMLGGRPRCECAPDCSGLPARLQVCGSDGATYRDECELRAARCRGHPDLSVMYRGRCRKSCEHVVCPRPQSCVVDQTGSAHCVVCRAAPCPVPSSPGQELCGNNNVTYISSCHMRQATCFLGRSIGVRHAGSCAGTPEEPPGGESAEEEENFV
Sequence of Dickkopf-related protein 1 (Homo sapiens) (O94907 whole entry, looked up): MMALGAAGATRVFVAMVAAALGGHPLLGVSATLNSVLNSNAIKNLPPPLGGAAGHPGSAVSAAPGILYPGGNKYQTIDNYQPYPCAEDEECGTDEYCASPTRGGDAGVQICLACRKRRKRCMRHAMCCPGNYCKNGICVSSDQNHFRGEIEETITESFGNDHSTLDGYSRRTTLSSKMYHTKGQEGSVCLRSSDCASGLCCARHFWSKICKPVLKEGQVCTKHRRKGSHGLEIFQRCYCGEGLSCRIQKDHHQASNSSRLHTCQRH
Sequence of Epidermal growth factor receptor (Homo sapiens) (P00533 whole entry, looked up): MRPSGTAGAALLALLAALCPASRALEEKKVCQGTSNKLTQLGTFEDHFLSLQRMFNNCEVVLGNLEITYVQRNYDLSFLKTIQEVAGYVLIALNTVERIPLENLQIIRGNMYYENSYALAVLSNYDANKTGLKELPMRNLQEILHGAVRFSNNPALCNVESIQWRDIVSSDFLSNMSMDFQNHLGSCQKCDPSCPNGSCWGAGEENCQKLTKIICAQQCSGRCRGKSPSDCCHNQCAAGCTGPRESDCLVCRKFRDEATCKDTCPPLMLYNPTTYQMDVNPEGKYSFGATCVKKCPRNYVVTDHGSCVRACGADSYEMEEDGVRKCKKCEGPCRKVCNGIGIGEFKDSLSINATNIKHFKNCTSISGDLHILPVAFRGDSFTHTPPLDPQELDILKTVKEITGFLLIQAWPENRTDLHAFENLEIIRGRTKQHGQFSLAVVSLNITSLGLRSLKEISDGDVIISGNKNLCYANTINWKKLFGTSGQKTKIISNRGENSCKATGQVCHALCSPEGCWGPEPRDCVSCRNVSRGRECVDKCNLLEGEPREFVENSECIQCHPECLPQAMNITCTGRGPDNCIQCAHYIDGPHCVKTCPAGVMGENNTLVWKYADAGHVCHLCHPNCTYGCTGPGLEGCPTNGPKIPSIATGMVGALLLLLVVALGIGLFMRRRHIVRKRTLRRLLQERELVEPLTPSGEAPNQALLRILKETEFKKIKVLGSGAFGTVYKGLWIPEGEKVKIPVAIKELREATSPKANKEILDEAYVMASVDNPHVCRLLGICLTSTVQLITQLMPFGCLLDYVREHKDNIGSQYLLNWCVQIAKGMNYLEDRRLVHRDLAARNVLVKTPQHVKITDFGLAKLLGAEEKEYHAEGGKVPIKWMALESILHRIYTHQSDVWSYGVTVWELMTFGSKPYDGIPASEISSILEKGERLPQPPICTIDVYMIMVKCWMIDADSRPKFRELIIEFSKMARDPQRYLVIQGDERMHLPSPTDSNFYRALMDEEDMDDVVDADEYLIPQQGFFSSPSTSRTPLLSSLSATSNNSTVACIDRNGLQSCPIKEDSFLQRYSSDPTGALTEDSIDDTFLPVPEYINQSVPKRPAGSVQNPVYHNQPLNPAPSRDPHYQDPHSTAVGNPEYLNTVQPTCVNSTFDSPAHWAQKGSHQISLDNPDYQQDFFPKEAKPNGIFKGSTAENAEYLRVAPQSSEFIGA
Sequence of Fibroblast growth factor 10 (Homo sapiens) (O15520 whole entry, looked up): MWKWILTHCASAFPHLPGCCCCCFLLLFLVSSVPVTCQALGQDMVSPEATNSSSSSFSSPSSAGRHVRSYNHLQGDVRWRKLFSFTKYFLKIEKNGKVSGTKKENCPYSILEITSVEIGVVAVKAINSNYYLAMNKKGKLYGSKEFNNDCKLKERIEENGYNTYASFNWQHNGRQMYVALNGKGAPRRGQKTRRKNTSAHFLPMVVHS

For the molecule `CC(C)C(=C=CC[C@H](O)c1ccccc1OCCO)C[C@H](O)COCc1ccccc1`, the composite z-score in test [1] was 1.63; in test [2], -0.293; in test [3], -0.0177; in test [5], 0.444; in test [6], -0.409; in test [7] it was -0.593. Further, the composite z-score in test [8] was -0.428; in [9] it was -0.42; in test [10], 0.482. In addition, the z-score in test [4] was -0.114 (inactive).

As to `O=C1C=C(c2ccccc2)C(=O)C2=C1CC([C@H]1Oc3ccccc3S(=O)(=O)N3CCC[C@@H]13)=CC2`, the composite z-score in test [1] was -0.365; in [2], -0.191; in test [3], -0.569; in [5] it was 0.0925; in test [6], -0.009; in test [7] it was 0.0548. The values for the composite z-score in [8], in [9] and in test [10] were -0.365, 0.155 and 0.718, respectively. Moreover, the z-score in test [4] is -2.32 (inactive).

On to `COC(=O)[C@H](Cc1ccccc1)N1CC2=CCCC=C[C@@H]2[C@H]1[C@H](O)Cc1ccccc1`, for which the composite z-score in [1] was 1.33; in test [2], -0.192; in [3], -0.306; in test [5], 0.363; in [6], 0.171; in test [7], -0.244. Further, the figures for the composite z-score in test [8], in test [9] and in test [10] were 0.525, 0.29 and 0.702, respectively. Moreover, the z-score in test [4] is -0.477 (inactive).

Regarding `COC(=O)[C@]1(Cc2ccccc2)N=C(c2ccc(OCCCO)cc2)O[C@@H]1c1ccccc1CN=[N+]=[N-]`, the composite z-score in test [1] is 0.965; in [2] it was 0.266; in test [3], 0.98; in [5], 0.506; in test [6], 0.509; in test [7], -0.296. Moreover, the composite z-score in [8] was 0.175; in [9], -0.0456; in test [10], 0.702. Further, the z-score in [4] is 1.76 (inactive).

Regarding `C=C(C)[C@@H]1CC=C(C(O)C2C=CC3C(=O)N(C)C(=O)C3N2Nc2ccc([N+](=O)[O-])cc2[N+](=O)[O-])CC1` (stereo not given in full), the composite z-score in test [1] was 0.626; in [2], 0.989; in test [3], 1.05; in test [5], 0.85; in [6], 1.28; in [7] it was 0.963. In addition, the composite z-score worked out at 1.04 in [8], 0.0615 in [9] and 1.35 in test [10]. Moreover, the z-score in test [4] is 1.86 (inactive).

Regarding `CC1CC/C=C\[C@H]2OC34C=CCN(Cc5ccccc5)C(=O)[C@H]3N(CCCCCCO)C(=O)[C@@H]4C2C(=O)O1` (stereo not given in full), the composite z-score is 0.954 in test [1]; -0.0995 in test [2]; 0.705 in test [3]; -0.965 in [5]; -0.587 in [6]; -1.28 in test [7]. The values for the composite z-score in test [8], in test [9] and in test [10] were -1.01, -1.49 and 0.0203, respectively. Also, the z-score in test [4] was 0.0368 (inactive).

With `O=C1C[C@@](C(=O)NCc2ccccc2)(c2ccc([N+](=O)[O-])cc2)[C@@H](c2ccc(CO)cc2)N1C1CCCCC1`, the composite z-score in test [1] is 1.34; in test [2] it was -0.437; in test [3], 0.538; in test [5], 0.42; in test [6] it was 0.97; in test [7], 0.123. Further, the composite z-score in [8] is 0.645; in test [9], 0.0339; in test [10], 0.953. Also, in [4], the z-score was -1.97 (inactive).

Consider `COCCCN1C(=O)[C@@]2(c3ccc([N+](=O)[O-])cc3)CC(=O)N(CC34CC5CC(CC(C5)C3)C4)[C@@H]2c2ccc(CO)cc21`, for which the composite z-score in test [1] was 1.47; in test [2] it was -0.183; in test [3], -0.0705; in test [5] it was 0.329; in test [6], 0.541; in test [7] it was -0.557. The composite z-score is 0.458 in test [8], -0.104 in test [9] and 0.405 in test [10]. The z-score in test [4] was -0.515 (inactive).

As to `COC(=O)[C@@]1(Cc2ccc(OC)cc2)[C@H]2c3cc(C(=O)N4CCCC4)n(Cc4c(CO)[nH]cc(C)c4=O)c3C[C@H]2CN1C(=O)c1ccccc1`, the composite z-score in test [1] is 0.488; in test [2] it was 2.01; in test [3], 1.13; in [5] it was 0.404; in test [6] it was 0.237; in test [7], -0.0221. For the same molecule, the composite z-score was 0.158 in test [8], -0.59 in test [9] and 1.02 in test [10]. The z-score in test [4] is -1.14 (inactive).

`C=CCC(OC(C)=O)[C@@H]1[C@@H](N(Cc2cccc3ccccc23)C(=O)Cc2ccc(OC)cc2)c2cc(OCCCO)ccc2N1C(=O)Cc1ccc2ccccc2c1` (stereo not given in full): the composite z-score in [1] is 0.067; in test [2] it was -0.237; in test [3] it was 0.087; in test [5] it was -0.0821; in test [6], -0.227; in test [7], 0.0289. For the same molecule, the composite z-score is 0.404 in [8], 0.073 in test [9] and 0.68 in test [10]. Moreover, the z-score in test [4] is -0.738 (inactive).

For `NCCCCCCNC(=O)[C@@H]1C[C@@H]2C(=O)N3CCC[C@H]3C(=O)N2[C@@H]1c1cccc(OCCO)c1`, the composite z-score in [1] is 1.23; in test [2], 0.0549; in test [3], 0.798; in test [5] it was 0.752; in [6], 0.851; in test [7], 0.405. Besides, the composite z-score in test [8] stood at 1.04; in test [9] it was 1.2; in [10], 1.01. In addition, the z-score in test [4] is -1.42 (inactive).
